# Screening results (PubChem)
# Most compounds without a hit are left out; they make up all but 2.1% or so of the library.
# Myeloid diff MLP = compounds promoting myeloid differentiation. ER-HoxA9 myeloid progenitors, lysozyme-GFP differentiation, flow cytometry. calls only at 10 µM. 360,000 tested, 1% active. AID 624256;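 active means normalized GFP-positive differentiation at or above the plate's own cutoff, the solvent-only control mean plus 3 SD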;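 further: cells exposed to compound for four days before flow analysis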
# HNF4A DNA FP = change in binding of human HNF4 alpha to DNA; activity change, % at 10 µM; 360,000 tested, 0.3% active; P41235; HNF4a-FITC DNA binding, fluorescence polarization, 1 h; AID 1224865; in the data active means activity change above about 30%, passing the limit was not always enough
# Target sequence (P41235 whole entry, looked up): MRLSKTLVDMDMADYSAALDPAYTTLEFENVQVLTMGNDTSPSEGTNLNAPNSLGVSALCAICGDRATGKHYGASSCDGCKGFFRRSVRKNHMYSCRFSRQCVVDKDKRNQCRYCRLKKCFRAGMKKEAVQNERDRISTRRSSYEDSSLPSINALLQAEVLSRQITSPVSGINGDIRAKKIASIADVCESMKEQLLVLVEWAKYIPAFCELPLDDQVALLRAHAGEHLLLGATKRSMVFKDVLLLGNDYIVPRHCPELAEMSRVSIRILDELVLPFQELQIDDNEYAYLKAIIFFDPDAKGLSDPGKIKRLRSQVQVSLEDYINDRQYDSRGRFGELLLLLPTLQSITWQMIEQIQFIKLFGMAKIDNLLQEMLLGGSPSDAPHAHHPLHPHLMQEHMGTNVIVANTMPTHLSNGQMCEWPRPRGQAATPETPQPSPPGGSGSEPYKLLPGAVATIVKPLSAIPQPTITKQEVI
# TPT1 inhibitor = inhibitors of Candida albicans tRNA 2'-phosphotransferase TPT1; recombinant caTPT1, FP RNA substrate dephosphorylation; inhibition, % at 5 µM; 300,000 tested, 0.81% active; AID 1962;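 active means inhibition above the mean of all tested compounds plus 3 SD, set per screening campaign, cut at about 24% in these data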
# Rpn11 block = Rpn11 (human) deubiquitinase inhibition. O00487. human 26S proteasome, Ub4-pepOG fluorescence polarization; 20S core pre-blocked with epoxomicin. inhibition, % at 20 µM. 360,000 tested, 0.59% active. AID 588493;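 active means inhibition at 20 µM, scaled to each plate's controls, above about 33%, limit read from the data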
# Hits are given with their value; 0 = inactive; ? = inconclusive; - = not tested or not shown; + = active, no number.
SMILES,Myeloid diff MLP,HNF4A DNA FP,TPT1 inhibitor,Rpn11 block
Cc1onc(-c2ccccc2)c1C(=O)NC(=S)NNC(=O)c1ccccc1O,+,0,0,0
CCN(c1ccc(N=Cc2c(O)n(Cc3ccc(OC)cc3)c(=O)c3ccccc23)cc1)C(C)C,+,0,-,0
NC1(C#Cc2ccc3oc(=O)c(-n4cc(-c5ccsc5)nn4)cc3c2)CCCCC1,0,0,-,44
CC(C)OC(=O)c1cc(C(=O)c2cc(Cl)ccc2O)coc1=N,+,0,0,0
COC(=O)c1cc(-c2ccc(OC)c(OC)c2)c2c(=O)[nH]c(=O)n(C)c2n1,0,0,0,0
COc1cc2[nH]c(=S)nc(NCc3ccccn3)c2cc1OC,+,0,-,0
O=C(COC(=O)c1cccc2ccccc12)Nc1ncc(C(F)(F)F)cc1Cl,+,0,0,0
O=C(CCn1nc(-c2ccc(Cl)cc2)c2ccccc2c1=O)NN1CCOCC1,0,0,0,0
OCCN1CCN(CC(O)COc2ccc(C34CC5CC(CC(C5)C3)C4)cc2)CC1 (configuration not stated),+,0,0,0
CCCCCCCCCCCCCCCC(O)C(N)CO (configuration not stated),0,47,0,0
CC(C)CN(C(=O)CSc1nc2ccccc2[nH]1)C1CCS(=O)(=O)C1 (configuration not stated),0,0,-,0
O=C(O)c1cc(S(=O)(=O)N2CCN(S(=O)(=O)c3ccc4ccccc4c3)CC2)ccc1Br,0,0,-,0
CNC(=O)c1c(NC(=O)c2ccco2)sc2c1CCC2,0,0,0,0
COc1ccccc1NC(=O)CON=C(N)CC(=O)NC1CCCCC1,+,0,-,0
O=C1C(Cc2ccccc2)Nc2ncnc(N3CCc4ccccc4C3)c2N1Cc1ccc(Br)cc1 (configuration not stated),-,-,0,-
N#C/C(=C/c1ccc(N2CCOCC2)o1)C(=O)Nc1ccccc1,+,0,-,-
COc1cccc(C(=O)/C=C/Nc2ccc(S(=O)(=O)Nc3onc(C)c3C)cc2)c1,0,85,0,0
O=C(/C=C/Nc1ccc(S(=O)(=O)Nc2ncccn2)cc1)c1cccs1,0,0,0,0
N#CC1=C(N)SC(N)=C(C#N)C1CCC1CCCCC1,-,-,110,-
CCN(CC)CCNC(=O)Cn1nc(Cc2ccncc2)c2ccccc2c1=O,0,0,0,0
O=C(NCc1cc(C(F)(F)F)ccc1Cl)c1cccc2c1C(=O)c1ccc(N3CCOCC3)cc1S2(=O)=O,+,0,-,0
COc1ccc(-c2cc(NC=O)c3ncc(-c4cccc(C(=O)NCCN(C)C)c4)n3c2)c(OC)c1,+,0,-,0
COc1ccc(S(=O)(=O)N(C)CC(=O)Nc2cccc(C(C)=O)c2)cc1,0,0,0,0
CSc1ccccc1OCc1cc(C(=O)NCCC2=CCCCC2)no1,0,0,0,0
Cc1cccc(C)c1Nc1nnc(SCC(=O)NC2CCS(=O)(=O)C2)s1 (configuration not stated),0,0,0,0
SMILES,Myeloid diff MLP,HNF4A DNA FP,TPT1 inhibitor,Rpn11 block
CCN1C[C@@H]2[C@@H]3C(=O)N(Cc4ccccc4)C(=O)[C@@H]3[C@](Cc3ccccc3)(C1=O)N2C(=O)c1ccc(C(F)(F)F)cc1,+,0,-,0
CCS(=O)(=O)N1CCC(NC(=O)C(Cc2cccc(OC)c2OC)NC(C)=O)CC1 (configuration not stated),0,0,-,0
Cc1cccnc1NC(=O)c1ccc([N+](=O)[O-])o1,0,0,0,0
CCOc1ccc(NC(=S)N2CCC(NC(=O)C3CCCCC3)CC2)cc1,0,0,0,0
COc1ccc(-n2ncc3c2CC(C)(C)CC3NC(=O)CCN2CCCCC2=O)cc1 (configuration not stated),+,0,0,0
c1ccc(-c2csc(NC3CCCCC3)n2)cc1,-,0,0,0
COC(=O)c1cc(Br)c(=O)n(Cc2cccnc2)c1,-,0,0,0
CCOC(=O)C1=C(C)N=c2s/c(=C/c3cccc([N+](=O)[O-])c3O)c(=O)n2C1c1cc(OC)c(OC)c(OC)c1 (configuration not stated),0,0,0,0
CCN(CC)c1ccc2c(Cl)c(Br)c(=O)oc2c1,+,0,0,0
Cc1ccc(C)c(S(=O)(=O)N2CCN(C(=O)C3CCN(c4ncnc5sc(C)c(C)c45)CC3)CC2)c1,+,0,0,0
COc1ccc(C2CC(c3ccccc3)=NN2c2ccc(C(N)=O)cc2)cc1 (configuration not stated),0,0,0,0
Cc1ccc(S(=O)(=O)N2CCN(Cc3csc(C)n3)CC2)cc1,+,0,0,0
O=C(Nc1ccc(S(=O)(=O)N2CCCC2)cc1)c1ccc([N+](=O)[O-])cc1,0,0,0,0
CC(=O)O[C@]1(C(C)=O)CC[C@H]2[C@@H]3C=C(Cl)C4=CC(=O)[C@@H]5C[C@@H]5[C@]4(C)[C@H]3CC[C@@]21C,0,0,0,0
O=C(Cn1c(=O)cnc2ccccc21)Nc1cc(Cl)ccc1N1CCOCC1,+,0,-,0
Cc1ccc2c(=O)n3c(nc2c1)C(Cc1ccc(O)cc1)NC(=O)c1cc2ccccc2cc1-3 (configuration not stated),0,0,-,0
CCOC(=O)c1c(NC(=O)CC2Nc3ccccc3NC2=O)sc(C)c1C (configuration not stated),0,52.5,0,0
Cc1[nH]c2ccccc2c1/C=N/NC(=O)c1ccccc1,0,0,0,0
Cc1c(N=C2NN=C(c3ccc(Cl)cc3)CS2)c(=O)n(-c2ccccc2)n1C,0,0,0,0
O=C(OCc1ccccc1)c1cc(S(=O)(=O)N2CCCCC2)ccc1N1CCOCC1,0,0,0,0
COC(=O)c1c(NC(=O)CC2Nc3ccccc3NC2=O)sc(C)c1C (configuration not stated),0,44.9,0,0
C=CCn1c(O)c(N=Nc2ccccc2O)c2ccccc21,0,84,-,-
O=C(CSc1nc(COc2ccccc2)nc2ccccc12)NC1CCCC1,0,0,0,0
Cc1ccc(S(=O)(=O)Oc2ccc(/C=C3/C(=N)N4C(=NC3=O)SN=C4S(C)(=O)=O)cc2)cc1,0,0,0,0
Cc1ccc(Cl)cc1NC(=O)C1CCCN1S(=O)(=O)c1ccc(-c2ccc(=O)[nH]n2)s1 (configuration not stated),0,0,0,0
SMILES,Myeloid diff MLP,HNF4A DNA FP,TPT1 inhibitor,Rpn11 block
COc1ccc(SCC(O)Cn2c3ccccc3c3ccccc32)c(OC)c1 (configuration not stated),+,0,-,-
CN1C(=O)NC(c2ccccc2[N+](=O)[O-])C2=C1CCCC2=O (configuration not stated),+,0,0,0
O=C(Nc1ccc2c(c1)OCCO2)C(C1CC1)n1c(=O)c(-c2cc3ccccc3[nH]2)nc2ccccc21 (configuration not stated),0,0,-,-
O=C(OCc1c(-c2ccccc2)ncc2ccccc12)c1cccc(Br)c1,0,0,-,0
Cc1cccc(C=Nc2ccc3c4c(cccc24)CC3)c1O,+,0,0,0
Cc1ccc(-c2nn3c(C)nnc3s2)cc1NC(=O)c1ccc(-c2ccc(Cl)cc2Cl)o1,0,104,0,+
CSCC[C@H](NC(=O)Nc1cccc(Br)c1)C(=O)O,+,0,0,0
O=C(NCCc1ccc(F)cc1)c1cccc2c1C(=O)c1ccc(N3CCC(Cc4ccccc4)CC3)cc1S2(=O)=O,+,0,-,0
CCn1nc(Cc2cccc3ccccc23)c(C#N)c1N,0,0,0,0
CC1=C2C3OC(=O)C(C)C3CCC2(C)C=C(Cl)C1=O (configuration not stated),0,0,-,0
C/C(Cl)=C\Cn1c(N2CCCC2)nc2c1c(=O)[nH]c(=O)n2C,0,0,0,0
CCCCCSc1nc2c(c(=O)[nH]c(=O)n2C)n1C,+,0,0,0
O=C(Nc1nc(-c2ccccn2)cs1)c1ccc(F)c(S(=O)(=O)N2CCOCC2)c1,?,0,-,0
O=C(Nc1ccccc1)c1ccc(-c2ccc(Br)cc2)o1,0,0,0,0
